Reference: PubChem BioAssay (NCATS)
Records with an inconclusive call do not appear. Values without a mark were called inactive. Activity calls are given as the source filed them. Calls come from the whole dose curve; as a rule, active = well fitted cell-killing curve with a large enough effect; inconclusive = small, poorly fitted or top-dose-only effect, or effect the other way; inactive = flat fitted curve, though single readings scatter.

test system: HeLa; test: Primary qHTS to identify gynecologic anti-cancer compounds using libraries of approved drugs and bioactive compounds (AID 1345084); conditions: Gynecologic cancer cell panel viability, ATPlite luminescence, 48 h; series mostly up to 57.5 µM; activity change, negative = cytotoxicity: at the top concentration; note: nearly all actives have a fitted effect of over 55% in size
Summary of the method: (§1)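 Luminescence from the ATPlite ATP-monitoring reagent indicates viable cell number; lower signal means cytotoxicity. Cells received compound 16 h after seeding and were exposed for 48 h across five concentrations.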
% is set by controls: 0 for no effect and ±100 for the full control effect; potency is the fitted concentration of half-maximal effect.

Structure (SMILES)	activity change, negative = cytotoxicity	Potency
CN(C)[C@@H]1C(=O)C(C(N)=O)=C(O)[C@@]2(O)C(=O)C3=C(O)c4c(O)ccc(Cl)c4[C@@](C)(O)C3C[C@@H]12 (stereo partly drawn)	8.71%	
CC(C)[C@H](NC(=O)c1nn(Cc2ccc(F)cc2)c2ccccc12)C(N)=O	-0.241%	
CN1CCCCC1Cn1cc(C(=O)c2cc([N+](=O)[O-])ccc2I)c2ccccc21 (stereo not drawn)	-9.22%	
CC12CCC3C(C1)c1c(cc(O)c(C(=O)c4ccccc4)c1OC3(C)C)O2 (stereo not drawn)	-12% [at 38.5 µM]	
C#C[C@]1(O)CC[C@H]2[C@@H]3CC[C@H]4Cc5nc6nc7ccccc7n6cc5C[C@]4(C)[C@H]3CC[C@@]21C	-11.4%	
CCC1C2CC3C4N(C)c5ccccc5C45CC(C2C5O)N3C1O (stereo not drawn)	5.17% [at 38.5 µM]	
COc1cc(O)c2c(c1)CCC[C@@H](O)[C@H](O)C(=O)/C=C\C[C@H](C)OC2=O	-2.6% [at 38.5 µM]	
C=C(C)C(=O)O[C@H]1[C@@H]2[C@H](C)C(=O)O[C@@H]2C[C@@H](C)[C@@H]2C=CC(=O)[C@]21C	-20% [at 38.5 µM]	
CCN1C[C@]2(COC)CC[C@H](O)[C@@]34C5C[C@@H]6[C@@H](OC)C[C@@](OC(C)=O)(C5[C@@H]6OC(C)=O)[C@H]([C@H](OC)C23)[C@@H]14 (stereo partly drawn)	-1.14% [at 25.3 µM]	
CN1C(=O)N(c2ccc(C#N)c(C(F)(F)F)c2)C(=O)[C@@]1(CO)c1ccccc1	4.98%	
CCCCCn1cc(C(=O)Oc2cccc3cccnc23)c2ccccc21	-1.44%	
CN=C(NS(=O)(=O)c1ccc(Cl)cc1)N1C[C@H](c2ccccc2)C(c2ccc(Cl)cc2)=N1	-0.255%	
COC1CC(O[C@H]2CC[C@@]3(C)C(CCC4C3CC[C@]3(C)C(C5=CC(=O)OC5)CCC43O)C2)OC(C)C1OC1OC(COC2OC(CO)C(O)C(O)C2O)C(O)C(O)C1O (stereo partly drawn)		2.82 µM (active)
CN1Cc2c(ccc3c2OCO3)[C@@H]2[C@H]1c1cc3c(cc1C[C@@H]2O)OCO3		3.16 µM (active)
CN(Cc1cccc(-c2ccncc2)c1)C(=O)Oc1ccc(-c2ccc(C(N)=O)cc2)cc1	3.41%	
COC(=O)C12C(=O)C(C)(O)C(=O)C1(C)C(C)=CC1C34CCC(OC3=O)C(C)(C)C4CCC12C (stereo not drawn)	-16.3% [at 25.3 µM]	
CCOc1ccc(Oc2ccc(OCc3cc(F)ccc3F)cc2)c(N)c1	-1.57%	
Cc1ccc2c(c1)[C@H]1CN(C)CC[C@H]1N2C(=O)CSc1nnnn1-c1ccc(Cl)cc1	-2.21%	
C=C1C2(C)CC3C(C)(O)C4=CC(=O)OC(C)(C)C4=CCC3(C)C13C(=O)OC(C)C3(O)C2=O (stereo not drawn)	-1.37% [at 25.3 µM]	
Fc1cc(F)c2c(c1)C1C=CCC1C(c1cccnc1)N2 (stereo not drawn)		10 µM (active)
CCCN(CCC)[C@@H]1CCc2ccc3[nH]c(C#N)cc3c2C1	18.5%	
c1ccc([C@@H]2C[C@H]2NC2CCNCC2)cc1	0.395%	
CC(=O)OC[C@]12[C@H](OC(C)=O)C(=O)[C@@H]3[C@@H](O)[C@@]14O[C@@]3(C)COC(=O)c1cccnc1[C@@H](C)[C@H](C)C(=O)O[C@@H]([C@H](OC(C)=O)[C@@H]2OC(C)=O)[C@]4(C)O	19.4% [at 25.3 µM]	
COc1ccc2c(c1)c(CCN(C)C)cn2S(=O)(=O)c1ccccc1	5.71%	

test system: Hek293T; test: as above; conditions: Gynecologic cancer cell panel viability, ATPlite luminescence, 48 h, control line for the selectivity index; series mostly up to 57.5 µM; activity change, negative = cytotoxicity: at the top concentration
Summary of the method: as §1

Structure (SMILES)	activity change, negative = cytotoxicity	Potency
CN(C)[C@@H]1C(=O)C(C(N)=O)=C(O)[C@@]2(O)C(=O)C3=C(O)c4c(O)ccc(Cl)c4[C@@](C)(O)C3C[C@@H]12 (stereo partly drawn)	10.1%	
CC(C)[C@H](NC(=O)c1nn(Cc2ccc(F)cc2)c2ccccc12)C(N)=O	13%	
CN1CCCCC1Cn1cc(C(=O)c2cc([N+](=O)[O-])ccc2I)c2ccccc21 (stereo not drawn)	0.748%	
CC12CCC3C(C1)c1c(cc(O)c(C(=O)c4ccccc4)c1OC3(C)C)O2 (stereo not drawn)	-23.4% [at 38.5 µM]	
CN1C(=O)[C@@H](Cc2c[nH]c3ccccc23)N=C(c2ccccc2F)c2ccccc21	2.43%	
C#C[C@]1(O)CC[C@H]2[C@@H]3CC[C@H]4Cc5nc6nc7ccccc7n6cc5C[C@]4(C)[C@H]3CC[C@@]21C	-26.5%	
CCC1C2CC3C4N(C)c5ccccc5C45CC(C2C5O)N3C1O (stereo not drawn)	13% [at 38.5 µM]	
COc1cc(O)c2c(c1)CCC[C@@H](O)[C@H](O)C(=O)/C=C\C[C@H](C)OC2=O		11.2 µM (active)
C[C@@H]1O[C@@H](OC2CCC3(C=O)C(CCC4C3CCC3(C)C(C5=CC(=O)OC5)C(O)CC43O)C2)[C@H](O)[C@H](O)[C@H]1O[C@@H]1O[C@H](CO)[C@@H](O)[C@H](O)[C@H]1O (stereo partly drawn)		10 µM (active)
C=C(C)C(=O)O[C@H]1[C@@H]2[C@H](C)C(=O)O[C@@H]2C[C@@H](C)[C@@H]2C=CC(=O)[C@]21C		5.62 µM (active)
CCN1C[C@]2(COC)CC[C@H](O)[C@@]34C5C[C@@H]6[C@@H](OC)C[C@@](OC(C)=O)(C5[C@@H]6OC(C)=O)[C@H]([C@H](OC)C23)[C@@H]14 (stereo partly drawn)	-5.22% [at 25.3 µM]	
C[C@]12CC[C@H](O)C[C@@]1(O)CC[C@@H]1[C@@H]2CC[C@]2(C)[C@@H](c3ccc(=O)oc3)CC[C@]12O	-12.4%	
CN1C(=O)N(c2ccc(C#N)c(C(F)(F)F)c2)C(=O)[C@@]1(CO)c1ccccc1	12.7%	
CC(=O)O[C@H]1C[C@]2(O)[C@@H]3CC[C@@H]4C[C@@H](O)CC[C@]4(C)[C@H]3CC[C@]2(C)[C@H]1c1ccc(=O)oc1		0.0891 µM (active)
CCCCCn1cc(C(=O)Oc2cccc3cccnc23)c2ccccc21	6.37%	
CN=C(NS(=O)(=O)c1ccc(Cl)cc1)N1C[C@H](c2ccccc2)C(c2ccc(Cl)cc2)=N1	2.66%	
COC1CC(O[C@H]2CC[C@@]3(C)C(CCC4C3CC[C@]3(C)C(C5=CC(=O)OC5)CCC43O)C2)OC(C)C1OC1OC(COC2OC(CO)C(O)C(O)C2O)C(O)C(O)C1O (stereo partly drawn)		3.55 µM (active)
CN(Cc1cccc(-c2ccncc2)c1)C(=O)Oc1ccc(-c2ccc(C(N)=O)cc2)cc1	0.175%	
CC1=CC2OC3CC(O)[C@](C)([C@@]2(C)C(O)C1=O)[C@]31CO1 (stereo partly drawn)		3.16 µM (active)
CN(C(=O)C(c1ccccc1)c1ccccc1)[C@H](CN1CC[C@H](O)C1)c1ccccc1	-6.69%	
COC(=O)C12C(=O)C(C)(O)C(=O)C1(C)C(C)=CC1C34CCC(OC3=O)C(C)(C)C4CCC12C (stereo not drawn)	-0.19% [at 25.3 µM]	
CCOc1ccc(Oc2ccc(OCc3cc(F)ccc3F)cc2)c(N)c1	-25.9%	
Cc1ccc2c(c1)[C@H]1CN(C)CC[C@H]1N2C(=O)CSc1nnnn1-c1ccc(Cl)cc1	6.34%	
C=C1C2(C)CC3C(C)(O)C4=CC(=O)OC(C)(C)C4=CCC3(C)C13C(=O)OC(C)C3(O)C2=O (stereo not drawn)	-0.164% [at 25.3 µM]	
CCCN(CCC)[C@@H]1CCc2ccc3[nH]c(C#N)cc3c2C1	4.04%	
c1ccc([C@@H]2C[C@H]2NC2CCNCC2)cc1	-10.7%	
CC(=O)OC[C@]12[C@H](OC(C)=O)C(=O)[C@@H]3[C@@H](O)[C@@]14O[C@@]3(C)COC(=O)c1cccnc1[C@@H](C)[C@H](C)C(=O)O[C@@H]([C@H](OC(C)=O)[C@@H]2OC(C)=O)[C@]4(C)O	3.58% [at 25.3 µM]	
Cc1c(N[C@@H](c2nnc(-c3ccc(C#N)cc3)o2)[C@H](C)O)ccc(C#N)c1Cl	-4.59%	
COc1ccc2c(c1)c(CCN(C)C)cn2S(=O)(=O)c1ccccc1	-9.21%	
